# Measurements from PubChem BioAssay AID1159580 (chemical genetic matrix, 2015).
# In all, about 5,500 compounds went through this assay and about 2,000 (36%) were called active. Not shown: some 18% with an inconclusive outcome. This is one part of the list. Unmarked numbers belong to inactive results. Rule as the data show it: active = normalized growth mostly below about 0.91 (no sharp cut-off); inconclusive = no clear call, values can overlap the other calls; inactive = mostly above about 0.92.
# Assay: chemical genetic growth profiling, strain panel (AID 1159580);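 also: tested at 20 µM; growth read once vehicle control cultures reached saturation at 30 °C; 1 = growth at the plate median or of vehicle wells; lower values mean less growth of the strain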
# Settings: S. cerevisiae deletion strains, growth OD
# [1] = locus YAL021C, strain ccr4, hits give low values
# [2] = locus YAL026C, strain drs2, hits give low values
# [3] = locus YAL030W, strain snc1, hits give low values
# [4] = locus YBL061C, strain skt5, hits give low values
# [5] = locus YBR009C, strain hhf1, hits give low values
# [6] = locus YBR023C, strain chs3, hits give low values
# [7] = locus YBR171W, strain sec66, hits give low values
# [8] = locus YBR231C, strain swc5, hits give low values
# [9] = locus YBR279W, strain paf1, hits give low values
# [10] = locus YCL011C, strain gbp2, hits give low values
# [11] = locus YCL016C, strain dcc1, hits give low values
# [12] = locus YCL069W, strain vba3, hits give low values
# [13] = locus YCR088W, strain abp1, hits give low values
# [14] = locus YDL005C, strain med2, hits give low values
# [15] = locus YDL040C, strain nat1, hits give low values
# [16] = locus YDR001C, strain nth1, hits give low values
# [17] = locus YDR069C, strain doa4, hits give low values
# [18] = locus YDR137W, strain rgp1, hits give low values
# [19] = locus YDR159W, strain sac3, hits give low values
# [20] = locus YDR297W, strain sur2, hits give low values
# [21] = locus YDR334W, strain swr1, hits give low values
# [22] = locus YDR335W, strain msn5, hits give low values
# [23] = locus YDR392W, strain spt3, hits give low values
# [24] = locus YEL003W, strain gim4, hits give low values
# [25] = locus YEL037C, strain rad23, hits give low values
# [26] = locus YEL061C, strain CIN8 (second series), hits give low values
# [27] = locus YER015W, strain faa2, hits give low values
# [28] = locus YER016W, strain bim1, hits give low values
# [29] = locus YER111C, strain swi4, hits give low values
# [30] = locus YER155C, strain BEM2 (second series), hits give low values
# [31] = locus YFR010W, strain ubp6, hits give low values
# [32] = locus YGL167C, strain pmr1, hits give low values
# [33] = locus YGL173C, strain kem1, hits give low values
# [34] = locus YGL227W, strain vid30, hits give low values
# [35] = locus YGL240W, strain doc1, hits give low values
# [36] = locus YGL253W, strain hxk2, hits give low values
# [37] = locus YHR013C, strain ard1, hits give low values
# [38] = locus YHR027C, strain rpn1, hits give low values
# [39] = locus YHR142W, strain chs7, hits give low values
# [40] = locus YJL092W, strain hpr5, hits give low values
# [41] = locus YJL095W, strain BCK1 (second series), hits give low values
# [42] = locus YJL115W, strain asf1, hits give low values
# [43] = locus YJL129C, strain trk1, hits give low values
# [44] = locus YJL154C, strain vps35, hits give low values
# [45] = locus YJL164C, strain tpk1, hits give low values
# [46] = locus YJL166W, strain qcr8, hits give low values
# [47] = locus YKL160W, strain elf1, hits give low values
# [48] = locus YKR026C, strain gcn3, hits give low values
# [49] = locus YKR091W, strain srl3, hits give low values
# [50] = locus YLL001W, strain dnm1, hits give low values
# [51] = locus YLL026W, hits give low values
# [52] = locus YLL041C, strain sdh2, hits give low values
# [53] = locus YLR027C, strain aat2, hits give low values
# [54] = locus YLR221C, strain rsa3, hits give low values
# [55] = locus YLR258W, strain gsy2, hits give low values
# [56] = locus YLR262C, strain YPT6 (second series), hits give low values
# [57] = locus YLR320W, strain mms22, hits give low values
# [58] = locus YLR342W, strain FKS1, hits give low values
# [59] = locus YLR357W, strain rsc2, hits give low values
# [60] = locus YLR370C, strain arc18, hits give low values
# [61] = locus YLR384C, strain iki3, hits give low values
# [62] = locus YML120C, strain ndi1, hits give low values
# [63] = locus YMR058W, strain fet3, hits give low values
# [64] = locus YMR125W, strain sto1, hits give low values
# [65] = locus YMR129W, hits give low values
# [66] = locus YMR205C, strain PFK2, hits give low values
# [67] = locus YMR231W, strain pep5, hits give low values
# [68] = locus YNL071W, strain lat1, hits give low values
# [69] = locus YNL209W, strain ssb2, hits give low values
# [70] = locus YNL248C, strain rpa49, hits give low values
# [71] = locus YNL322C, strain KRE1 (second series), hits give low values
# [72] = locus YNR049C, strain mso1, hits give low values
# [73] = locus YOR001W, strain rrp6, hits give low values
# [74] = locus YOR070C, strain gyp1, hits give low values
# [75] = locus YOR080W, strain dia2, hits give low values
# [76] = locus YOR083W, strain WHI5, hits give low values
# [77] = locus YOR106W, strain vam3, hits give low values
# [78] = locus YOR265W, strain rbl2, hits give low values
# [79] = locus YOR270C, strain vph1, hits give low values
# [80] = locus YOR290C, strain snf2, hits give low values
# [81] = locus YPL051W, strain arl3, hits give low values
# [82] = locus YPL078C, strain atp4, hits give low values
# [83] = locus YPL106C, strain sse1, hits give low values
# [84] = locus YPL240C, strain hsp82, hits give low values
smiles,measurement,setting,value
CC1OC(=O)C(C(C)C)NC(=O)C(C(C)C)OC(=O)C(C(C)C)NC(=O)C(C)OC(=O)C(C(C)C)NC(=O)C(C(C)C)OC(=O)C(C(C)C)NC(=O)C(C)OC(=O)C(C(C)C)NC(=O)C(C(C)C)OC(=O)C(C(C)C)NC1=O (stereo unspecified),normalized growth,[1],0.202 (active)
same,normalized growth,[2],0.544 (active)
same,normalized growth,[3],0.326 (active)
same,normalized growth,[4],0.229 (active)
same,normalized growth,[5],0.223 (active)
same,normalized growth,[6],0.23 (active)
same,normalized growth,[7],0.54 (active)
same,normalized growth,[8],0.286 (active)
same,normalized growth,[9],0.544 (active)
same,normalized growth,[10],0.28 (active)
same,normalized growth,[11],0.238 (active)
same,normalized growth,[12],0.51 (active)
same,normalized growth,[13],0.51 (active)
same,normalized growth,[14],0.332 (active)
same,normalized growth,[15],0.468 (active)
same,normalized growth,[16],0.615 (active)
same,normalized growth,[17],0.383 (active)
same,normalized growth,[18],0.144 (active)
same,normalized growth,[19],0.318 (active)
same,normalized growth,"locus YDR195W, strain ref2",0.336 (active)
same,normalized growth,[20],0.404 (active)
same,normalized growth,[21],0.494 (active)
same,normalized growth,[22],0.697 (active)
same,normalized growth,[23],0.148 (active)
same,normalized growth,[24],0.357 (active)
same,normalized growth,[25],0.673 (active)
same,normalized growth,[26],0.448 (active)
same,normalized growth,[27],0.205 (active)
same,normalized growth,[28],0.259 (active)
same,normalized growth,[29],0.639 (active)
same,normalized growth,[30],0.6 (active)
same,normalized growth,[31],0.535 (active)
same,normalized growth,[32],0.166 (active)
same,normalized growth,[33],0.157 (active)
same,normalized growth,[34],0.599 (active)
same,normalized growth,[35],0.112 (active)
same,normalized growth,[36],0.243 (active)
same,normalized growth,[37],0.159 (active)
same,normalized growth,[38],0.331 (active)
same,normalized growth,[39],0.342 (active)
same,normalized growth,[40],0.556 (active)
same,normalized growth,[41],0.266 (active)
same,normalized growth,[42],0.79 (active)
same,normalized growth,[43],0.251 (active)
same,normalized growth,[44],0.688 (active)
same,normalized growth,[45],0.267 (active)
same,normalized growth,[46],0.115 (active)
same,normalized growth,"locus YJL187C, strain SWE1, hits give low values",0.343 (active)
same,normalized growth,[47],0.278 (active)
same,normalized growth,[48],0.65 (active)
same,normalized growth,[49],0.476 (active)
same,normalized growth,[50],0.499 (active)
same,normalized growth,[51],0.301 (active)
same,normalized growth,[52],0.368 (active)
same,normalized growth,[53],0.27 (active)
same,normalized growth,[54],0.326 (active)
same,normalized growth,[55],0.349 (active)
same,normalized growth,[56],0.132 (active)
same,normalized growth,[57],0.18 (active)
same,normalized growth,[58],0.115 (active)
same,normalized growth,[59],0.891
same,normalized growth,[60],0.395 (active)
same,normalized growth,[61],0.464 (active)
same,normalized growth,[62],0.389 (active)
same,normalized growth,[63],0.486 (active)
same,normalized growth,[64],0.835 (active)
same,normalized growth,[65],0.411 (active)
same,normalized growth,[66],0.278 (active)
same,normalized growth,[67],0.193 (active)
same,normalized growth,[68],0.0873 (active)
same,normalized growth,[69],0.237 (active)
same,normalized growth,[70],0.944
same,normalized growth,[71],0.463 (active)
same,normalized growth,[72],0.563 (active)
same,normalized growth,[73],0.497 (active)
same,normalized growth,[74],0.216 (active)
same,normalized growth,[75],0.381 (active)
same,normalized growth,[76],0.318 (active)
same,normalized growth,[77],0.331 (active)
same,normalized growth,[78],0.288 (active)
same,normalized growth,[79],0.227 (active)
same,normalized growth,[80],0.61 (active)
same,normalized growth,[81],0.125 (active)
same,normalized growth,[82],0.14 (active)
same,normalized growth,[83],0.359 (active)
same,normalized growth,[84],0.412 (active)
O=c1ccc2ccc(O)cc2o1,normalized growth,[1],1.05
same,normalized growth,[2],0.984
same,normalized growth,[3],0.999
same,normalized growth,[4],0.991
same,normalized growth,[5],1.01
same,normalized growth,[6],1.01
same,normalized growth,[7],0.987
same,normalized growth,[8],0.976
same,normalized growth,[9],1.01
same,normalized growth,[10],1.01
same,normalized growth,[11],1.02
same,normalized growth,[12],0.996
same,normalized growth,[13],0.996
same,normalized growth,[14],0.981
same,normalized growth,[15],0.988
same,normalized growth,[16],0.988
same,normalized growth,[17],0.993
same,normalized growth,[18],1.02
same,normalized growth,[19],0.972
same,normalized growth,"locus YDR195W, strain ref2",0.942
same,normalized growth,[20],0.986
same,normalized growth,[21],0.985
same,normalized growth,[22],1
same,normalized growth,[23],0.96
same,normalized growth,[24],0.988
same,normalized growth,[25],0.985
same,normalized growth,[26],0.989
same,normalized growth,[27],1.01
same,normalized growth,[28],0.996
same,normalized growth,[29],0.981
same,normalized growth,[30],0.986
same,normalized growth,[31],0.976
same,normalized growth,[32],0.99
same,normalized growth,[33],0.988
same,normalized growth,[34],0.983
same,normalized growth,[35],0.976
same,normalized growth,[36],0.972
same,normalized growth,[37],0.997
same,normalized growth,[38],0.981
same,normalized growth,[39],1.01
same,normalized growth,[40],0.994
same,normalized growth,[41],1
same,normalized growth,[42],0.985
same,normalized growth,[43],0.972
same,normalized growth,[44],0.988
same,normalized growth,[45],1.01
same,normalized growth,[46],1
same,normalized growth,[47],1.01
same,normalized growth,[48],0.991
same,normalized growth,[49],0.992
same,normalized growth,[50],1.01
same,normalized growth,[51],1
same,normalized growth,[52],0.992
same,normalized growth,[53],1.01
same,normalized growth,[54],0.98
same,normalized growth,[55],1.03
same,normalized growth,[56],1.01
same,normalized growth,[57],0.975
same,normalized growth,[58],1
same,normalized growth,[59],0.996
same,normalized growth,[60],1
same,normalized growth,[61],0.988
same,normalized growth,[62],1.01
same,normalized growth,[63],0.99
same,normalized growth,[64],1.01
same,normalized growth,[65],0.993
same,normalized growth,[66],1.02
same,normalized growth,[67],0.982
same,normalized growth,[68],1
same,normalized growth,[69],1.01
same,normalized growth,[70],0.999
same,normalized growth,[71],0.996
same,normalized growth,[72],0.979
same,normalized growth,[73],0.931
same,normalized growth,[74],0.999
same,normalized growth,[75],0.992
same,normalized growth,[76],1.03
same,normalized growth,[77],1.03
same,normalized growth,[78],0.994
same,normalized growth,[79],0.985
same,normalized growth,[80],1
same,normalized growth,[81],0.997
same,normalized growth,[82],1.01
same,normalized growth,[83],1.03
same,normalized growth,[84],0.998
